Test results reported in the supplement of paper PMC6607015.
Where a name gives a salt, the structure may show the parent alone.

What was measured:
Conditions in all cases: compound concentration in added solution (µM; 5 µl added to 20 µl cells): 10; 18 h
A431 [1] = experiment: LBPA endosome anti-LBPA integrated intensity (sum per cell), Z-score; higher = more LBPA staining
Procedure, shortened: (§1)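 HeLa MZ or A431 cells (3,500/well in 20 µl) were seeded onto 5 µl of 10 µM compound solution in duplicate 384-well imaging plates, incubated 18 h, then fixed in 4% PFA. Cells were stained with 6C4 anti-LBPA antibody, filipin, propidium iodide and CellTracker green, and four 20× images were taken per well. MetaXpress segmentation gave per-cell integrated LBPA or filipin intensity, either whole-cell or within LBPA endosomes. Values are Z-scores normalised in AcuityXpress.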

HeLa MZ [2] = experiment: as above
Procedure, shortened: as §1

A431 [3] = experiment: whole-cell filipin (free cholesterol) integrated intensity, Z-score; higher = more cholesterol staining
Procedure, shortened: as §1

HeLa MZ [4] = experiment: as above
Procedure, shortened: as §1

A431 [5] = experiment: filipin (cholesterol) integrated intensity within LBPA endosomes, Z-score; higher = more cholesterol in LBPA endosomes
Procedure, shortened: as §1

HeLa MZ [6] = experiment: as above
Procedure, shortened: as §1

| Compound | LBPA endosome anti-LBPA integrated intensity (z-score) (A431 [1]) | LBPA endosome anti-LBPA integrated intensity (z-score) (HeLa MZ [2]) | whole-cell filipin (z-score) (A431 [3]) | whole-cell filipin (z-score) (HeLa MZ [4]) | filipin (z-score) (A431 [5]) | filipin (z-score) (HeLa MZ [6]) |
| --- | --- | --- | --- | --- | --- | --- |
| C[C@H](CCC(=O)O)[C@H]1CC[C@H]2[C@@H]3[C@@H](O)C[C@@H]4C[C@H](O)CC[C@]4(C)[C@H]3CC[C@]12C [Urosiol] | -0.47 | -1.19 | -0.529 | -0.329 | -0.433 | -0.53 |
| CC1(C)S[C@@H]2[C@H](NC(=O)[C@H](N)c3ccccc3)C(=O)N2[C@H]1C(=O)OC1OC(=O)c2ccccc21 (some centres not stated) [Talampicillin hydrochloride] | -0.446 | 0.322 | -0.121 | 0.482 | -0.392 | -0.35 |
| N#Cc1ccc(C2CCCc3cncn32)cc1 (configuration not stated) [Fadrozole hydrochloride] | -0.639 | -1.49 | -1.18 | -0.874 | -0.538 | -0.502 |
| CN1CCN2c3ccccc3Cc3ccccc3C2C1 (configuration not stated) [Mianserine hydrochloride] | 1.6 | 1.07 | 1.17 | 0.96 | 1.16 | 1.54 |
| C[C@@H](O)[C@H]1C(=O)N2C(C(=O)O)=C(S[C@@H]3CN[C@H](C(=O)N(C)C)C3)[C@H](C)[C@H]12 [Meropenem] | -0.501 | -0.52 | 0.0963 | -0.649 | -0.531 | -0.725 |
| CCN(CCO)CCCC(C)Nc1ccnc2cc(Cl)ccc12 (configuration not stated) [Hydroxychloroquine sulfate] | 0.14 | 1.98 | -0.556 | 0.249 | -0.241 | 0.821 |
| CC(=O)O[C@]1(C(C)=O)CC[C@H]2[C@@H]3C=C(Cl)C4=CC(=O)CC[C@]4(C)[C@H]3CC[C@@]21C [Chlormadinone acetate] | 0.021 | 2.23 | 0.739 | 1.32 | 0.102 | 0.534 |
| CCC1=C(C)CN(C(=O)NCCc2ccc(S(=O)(=O)NC(=O)N[C@H]3CC[C@H](C)CC3)cc2)C1=O [Glimepiride] | -0.623 | -0.491 | -0.412 | -0.0517 | -0.467 | -0.486 |
| CC(C(=O)O)c1ccc(-c2ccccc2)c(F)c1 (configuration not stated) [Flurbiprofen] | -0.227 | 0.0649 | 0.155 | -0.426 | -0.328 | -0.513 |
| CC1(C)O[C@@H]2C[C@H]3[C@@H]4CCC5=CC(=O)CC[C@]5(C)[C@@]4(F)[C@@H](O)C[C@]3(C)[C@]2(C(=O)CCl)O1 [Halcinonide] | -0.266 | -0.708 | -0.0733 | 0.0912 | -0.203 | -0.18 |
| CN(C)CC/C=C1/c2ccccc2Sc2ccc(Cl)cc21 [Chlorprothixene hydrochloride] | 4.13 | 2.63 | 1.46 | 0.54 | 2.61 | 2.32 |
| CC1=C(C(=O)O)N2C(=O)[C@@H](NC(=O)[C@H](N)c3ccc(O)cc3)[C@H]2SC1 [Cefadroxil] | -0.651 | -1.02 | -0.697 | -0.675 | -0.507 | -0.626 |
